Screening results deposited in PubChem by several laboratories.
Rows were chosen to be rich in hits. Some 2.8% of all compounds tested hit in one or more screens of this group.
MRP1 act = activates MRP-1; viability increase, % at 10 µM; 140,000 tested, 0.61% active; AID 799; H69AR cells + doxorubicin, viability rescue, CellTiter-Glo;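 active means viability gain under doxorubicin at or above a set limit, the compound median plus 3 SD, cut at about 4.7% in these data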;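 further: MRP-1 overexpressing cells given doxorubicin 25 µM after compound pretreatment; 18-22 h compound pretreatment then 72 h with doxorubicin before readout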
ERa coact pot = ER-alpha (human) coactivator binding potentiation; P03372; TR-FRET ERalpha-LBD/SRC-Cy5 coactivator binding, 2 h; 100 = basal binding, no effect; coactivator binding (% of control), % at 25.6 µM; 86,000 tested, 1.3% active; in the data active means activity above about 200%;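 further: binding measured in presence of low estradiol as agonist stimulus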
Smad3 inh = Smad3 (human) transcription factor binding inhibition. TR-FRET Smad3/Dy647-FoxH1 peptide binding, europium anti-His. AID 630. P84022. 88,000 tested, 0.29% active. inhibition, % at 25 µM;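 active means compounds that reduce the energy-transfer binding signal between the protein and its labelled peptide by more than half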
Target sequence (P84022 whole entry, looked up): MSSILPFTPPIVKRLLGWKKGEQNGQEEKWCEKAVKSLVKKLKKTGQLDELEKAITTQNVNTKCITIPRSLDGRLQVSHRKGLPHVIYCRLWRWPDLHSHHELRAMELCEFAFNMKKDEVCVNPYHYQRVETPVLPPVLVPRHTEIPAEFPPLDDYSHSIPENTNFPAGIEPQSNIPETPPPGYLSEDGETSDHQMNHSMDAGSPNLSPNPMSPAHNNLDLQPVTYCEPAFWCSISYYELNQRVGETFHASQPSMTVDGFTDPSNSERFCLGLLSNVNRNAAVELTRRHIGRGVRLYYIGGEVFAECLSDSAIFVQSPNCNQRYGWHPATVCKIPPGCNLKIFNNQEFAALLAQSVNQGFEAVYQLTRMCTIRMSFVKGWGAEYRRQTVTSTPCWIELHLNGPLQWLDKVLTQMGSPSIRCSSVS
ERb coact inh = blocks coactivator binding to human estrogen receptor beta. TR-FRET ER-beta LBD / SRC1-Cy5 peptide binding; receptor agonist-loaded with 1 µM estradiol. inhibition, % at 25.6 µM. 86,000 tested, 1.3% active. AID 633;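 active means compounds whose percent inhibition of the receptor-coactivator binding signal exceeds about 50% in the single-dose screen, limit read from the data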
ERa coact inh = ER-alpha (human) coactivator binding inhibition | P03372 | TR-FRET ER-alpha LBD / SRC-1 peptide, estradiol-bound | inhibition, % at 25.6 µM | 86,000 tested, 1.7% active | AID 629; in the data active means inhibition above about 50%
MRP reversal = compounds reversing MRP-mediated drug resistance; differential viability (reversal), % at 10 µM; AID 602; 85,000 tested, 0.04% active; H69AR cells + 2 uM doxorubicin, CellTiter-Glo, 72 h;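 active means viability drop by adding the cancer drug above about 55%, with treated viability meeting a 40% cutoff, limit read from the data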;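 further: larger differential means the compound sensitizes cells more to doxorubicin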
A number is an active result; [ ] = remark or other dose.

C[C@@H]1CCCC(CC(=O)O)(CC(=O)O)C1 was read as Smad3 inh inactive.
`CCn1c(COc2cc(C)cc(C)c2)nnc1SCC(=O)N1CCN(c2ccccc2)CC1` gave MRP1 act inactive.
`Cc1ccc(NC(=O)Cn2nnc(C(=O)Nc3ccc(C)c(C)c3)c2N)cc1` gave MRP1 act inactive, ERa coact pot inactive, Smad3 inh inactive, ERb coact inh inactive, ERa coact inh 70[fluorescence artefact?] and MRP reversal inactive.
`COc1cc(C(Nc2ccccn2)c2ccc3ccc(C)nc3c2O)cc(OC)c1O` (stereo not given) gave MRP1 act inactive, ERa coact pot inactive, Smad3 inh inactive, ERb coact inh 65.2, ERa coact inh 64.0[fluorescence artefact?] and MRP reversal inactive.
Screening OC(CN1CCN(c2ccccc2)CC1)Cn1c2ccccc2c2ccccc21 (stereo not given) returned MRP1 act inactive, ERa coact pot 269.5[fluorescence artefact?], Smad3 inh inactive, ERb coact inh inactive, ERa coact inh inactive and MRP reversal inactive.
Screening Cc1onc(-c2ccccc2Cl)c1C(=O)Nc1cccc2nsnc12 returned MRP1 act inactive, ERa coact pot 262.6[fluorescence artefact?], Smad3 inh inactive, ERb coact inh inactive, ERa coact inh inactive and MRP reversal inactive.
N#C[C@H](c1ccccc1)N1CCCN([C@@H](C#N)c2ccccc2)C1c1ccccc1O (stereo not given in full) was read as Smad3 inh inactive.
Cc1nn(C)c(C)c1CN(C)C(=O)c1cc2n(n1)C(C(F)(F)F)CC(c1cccs1)N2 (stereo not given) was read as MRP1 act inactive, ERa coact pot inactive, Smad3 inh 54.4[fluorescence artefact?], ERb coact inh inactive, ERa coact inh inactive and MRP reversal inactive.
`C[C@H]1C[C@@H]2[C@@H]3CCC4=CC(=O)C=C[C@@]4(C)[C@@]3(Cl)[C@H](Cl)C[C@@]2(C)[C@]1(O)C(=O)COP(=O)(O)O` gave Smad3 inh inactive.
N#C/C(=C\N1CCNC1=S)C(=O)c1ccc2ccccc2c1 was read as Smad3 inh inactive.
Cc1nn(-c2ccc(Cl)cc2)c2sc(C(=O)N3CCN(c4ccccn4)CC3)cc12 was read as MRP1 act inactive, ERa coact pot 452, Smad3 inh inactive, ERb coact inh inactive, ERa coact inh inactive and MRP reversal inactive.
Screening Cc1nc(N2CCN(Cc3ccc4c(c3)OCO4)CC2)nc2c1C(=O)CC(c1ccco1)C2 (stereo not given) returned MRP1 act inactive, ERa coact pot inactive, Smad3 inh inactive, ERb coact inh inactive and ERa coact inh inactive.
Screening COc1ccc(CNC(=O)C2CC(c3cccc(OC)c3)=NO2)cc1 (stereo not given) returned MRP1 act inactive, ERa coact pot inactive, Smad3 inh inactive, ERb coact inh 73[fluorescence artefact?], ERa coact inh inactive and MRP reversal inactive.
`COCCOC(=O)C1=C(C)N=C2SCCC(=O)N2C1c1ccc(C(=O)OC)cc1` (stereo not given) gave MRP1 act inactive, ERa coact pot inactive, Smad3 inh inactive, ERb coact inh inactive, ERa coact inh inactive and MRP reversal inactive.
`CC(C)CCNC(=O)Cn1c2c(c(-c3ccccc3Cl)cc1=O)CCC2` gave MRP1 act inactive, ERa coact pot inactive, Smad3 inh inactive, ERb coact inh inactive, ERa coact inh inactive and MRP reversal inactive.
Screening COc1ccc(CCNC(=O)c2ccc3nc(-c4ccco4)c(-c4ccco4)nc3c2)cc1OC returned MRP1 act inactive, ERa coact pot inactive, Smad3 inh inactive, ERb coact inh 93.8[fluorescence artefact?], ERa coact inh 90.1[fluorescence artefact?] and MRP reversal inactive.
O=C1CC(N2CCCCC2)C(=O)N1c1ccccc1 (stereo not given) was read as MRP1 act inactive, ERa coact pot inactive, Smad3 inh inactive, ERb coact inh inactive, ERa coact inh inactive and MRP reversal inactive.
`Cc1ccc(OCc2nn3c(-c4n[nH]c5c4CCC5)nnc3s2)cc1` gave ERa coact pot inactive, Smad3 inh inactive, ERb coact inh 54.2, ERa coact inh 73.2[fluorescence artefact?] and MRP reversal inactive.
`CN1CCCC1CCNC1C2CC3CC(C2)CC1C3` (stereo not given) gave MRP1 act inactive.
Screening COC(=O)c1sc(N2C(=O)c3oc4ccccc4c(=O)c3C2c2cccs2)nc1C (stereo not given) returned MRP1 act inactive.
COc1cc(C(=O)Nc2cc(-c3nc4cc(C)ccc4o3)ccc2C)cc(OC)c1OC was read as MRP1 act inactive, ERa coact pot inactive, Smad3 inh inactive, ERb coact inh 60[fluorescence artefact?], ERa coact inh 74[fluorescence artefact?] and MRP reversal inactive.
O=C(CCCCCn1c(=S)[nH]c2cc3c(cc2c1=O)OCO3)N1CCN(Cc2ccccc2)CC1 was read as MRP1 act inactive, ERa coact pot inactive, Smad3 inh inactive, ERb coact inh inactive, ERa coact inh inactive and MRP reversal inactive.
For O=S1(=O)C=C(Sc2nc3cc(Cl)ccc3o2)c2ccccc21 the results were MRP1 act inactive.
`Cc1nnc(NC(=O)c2ccco2)s1` gave MRP1 act 5.6, ERa coact pot inactive, Smad3 inh inactive, ERb coact inh inactive, ERa coact inh inactive and MRP reversal inactive.
c1cncc(Oc2cccc(Oc3cccnc3)c2)c1 was read as MRP1 act inactive, ERa coact pot inactive, Smad3 inh inactive, ERb coact inh 98[fluorescence artefact?], ERa coact inh inactive and MRP reversal inactive.
For COc1ccc(-c2cc(C(=O)O)c3ccccc3n2)c(OC)c1 the results were MRP1 act inactive, ERa coact pot inactive, Smad3 inh inactive, ERb coact inh inactive, ERa coact inh inactive and MRP reversal inactive.
`CC(=O)c1c(COC(=O)c2ccncc2)nc2ccccc2[n+]1[O-]` gave MRP1 act inactive, ERa coact pot inactive, Smad3 inh inactive, ERb coact inh 62[fluorescence artefact?], ERa coact inh inactive and MRP reversal inactive.
`Cc1ccc(C(=O)ONc2ccc(N=NC(=O)c3ccccc3O)cc2)cc1` gave MRP1 act inactive, ERa coact pot inactive, Smad3 inh inactive, ERb coact inh 52, ERa coact inh 72 and MRP reversal inactive.
`CCOC(=O)c1ccc(NC(=O)COc2ccc(-n3cnnn3)cc2)cc1` gave MRP1 act inactive, ERa coact pot inactive, Smad3 inh inactive, ERb coact inh 82[fluorescence artefact?], ERa coact inh 91[fluorescence artefact?] and MRP reversal inactive.
Cc1nc2sc3c(c2c(=O)[nH]1)CCC3 was read as MRP1 act inactive, ERa coact pot inactive, Smad3 inh inactive, ERb coact inh inactive, ERa coact inh inactive and MRP reversal inactive.
Screening CS(=O)(=O)c1ccc2nc(NC(=O)CCC(=O)c3cccs3)sc2c1 returned MRP1 act inactive, ERa coact pot inactive, Smad3 inh inactive, ERb coact inh inactive, ERa coact inh 68 and MRP reversal inactive.
For O=C(NCc1ccco1)c1csc2c1CCCCC2 the results were MRP1 act inactive, ERa coact pot inactive, Smad3 inh inactive, ERb coact inh inactive, ERa coact inh inactive and MRP reversal inactive.
`CCOC(=O)c1sc(-c2ccccc2)cc1NC(=O)Nc1ccccc1` gave MRP1 act 6.0.
